Screens (PubChem BioAssay)
The full list was thinned out, with hits kept by preference.
Cruzain Triton – qHTS Assay for Promiscuous and Specific Inhibitors of Cruzain (with detergent); Cruzipain (Trypanosoma cruzi), P25779; purified cruzain, Z-FR-AMC fluorescence, 0.01% Triton; Potency, µM, inactives show max response, negative = inhibition, usual class: inhibitors; 200,000 tested, 0.43% active;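 further: plate controls were neutral wells for no effect and buffer without enzyme for full effect; nearly all actives have a fitted effect of over 40% in size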
Target sequence (P25779 123-467 limits assumed): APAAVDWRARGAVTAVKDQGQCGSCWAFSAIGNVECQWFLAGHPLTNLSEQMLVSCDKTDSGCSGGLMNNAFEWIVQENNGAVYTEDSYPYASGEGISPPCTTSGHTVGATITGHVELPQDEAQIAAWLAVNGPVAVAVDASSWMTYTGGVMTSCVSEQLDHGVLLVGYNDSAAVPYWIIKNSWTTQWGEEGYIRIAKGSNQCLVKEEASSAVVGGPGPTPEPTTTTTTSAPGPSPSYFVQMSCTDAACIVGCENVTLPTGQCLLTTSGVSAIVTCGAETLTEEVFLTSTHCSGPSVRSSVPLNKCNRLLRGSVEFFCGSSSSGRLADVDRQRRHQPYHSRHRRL
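Detergent-containing arm of a paired screen for aggregation-based inhibition: 0.01% Triton X-100 present. Cruzain at 1.5 nM cleaved 2 uM Z-FR-AMC at pH 5.5 with 5 mM DTT; AMC fluorescence gain over 60 s measured activity.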
Cruzain noTriton – qHTS Assay for Promiscuous and Specific Inhibitors of Cruzain (without detergent); Cruzipain (Trypanosoma cruzi), P25779; purified cruzain, Z-FR-AMC fluorescence, no detergent; Potency, µM, for inactives: max response, negative = inhibition, hits mostly inhibitors; 200,000 tested, 2.3% active; AID 1476, 2009;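 further: plate controls were enzyme without inhibitor for no effect and buffer without enzyme for full effect; nearly all actives have a fitted effect of over 40% in size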
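Detergent-free condition (0.00005% Triton X-100) in acetate buffer pH 5.5 with DTT. 1.5 nM enzyme and compound were pre-mixed 15 min, then 2 uM Z-FR-AMC substrate added; reaction progress from fluorescence change between first and third reads (60 s).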
NS1 function inh – qHTS Assay for Inhibitors of Influenza NS1 Protein Function; Potency, µM (titrated, usually from 46.1 µM), without a hit: at the highest dose activity, positive = more growth; 270,000 tested, 0.4% active; calls by dose curve; further: actives are rising curves; nearly all actives have a fitted effect of over 50% in size
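A cell-based growth assay was used: compounds that relieve NS1-induced slow growth of budding yeast raise OD600. Assay medium was yeast nitrogen base with ammonium sulphate and -URA supplement, pH 6.0, with 2% galactose.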
Numbers without * were called inactive; ? = inconclusive; nt = not tested or not shown. Unless noted, the call rests on the fitted dose curve; in most records, active means well fitted curve in the direction sought with a large enough effect; inconclusive means small, poorly fitted or top-dose-only effect, or another doubt; inactive means no such curve, though single readings can be large; an effect the other way counts as inactive or inconclusive. Potency means the concentration at half of the fitted maximal effect.

SMILES	Cruzain Triton	Cruzain noTriton	NS1 function inh
CCOc1ccc(NC(=O)N2CC3CCCN3c3ccccc32)cc1 (stereo not drawn)	-13%	-17%	nt
Cc1ccc(CNC(=O)c2cc(C)nn2-c2ccccc2)cc1	nt	nt	-5%
Cc1ccc(-n2ncc3c(Nc4cccc(C(F)(F)F)c4)ncnc32)cc1C	1%	-8%	nt
O=C1N=C(N2CCN(c3ccccc3)CC2)SC1Cc1ccccc1 (stereo not drawn)	-26%	-7%	-7%
COc1ccc(-c2noc(Cn3c(=O)c4ccccc4n(CC(=O)Nc4cccc(C(F)(F)F)c4)c3=O)n2)cc1	-3%	16µM*	nt
COC(=O)c1ccccc1NC(=O)c1ccc(COc2cccc3ccccc23)o1	-1%	16µM*	5%
COc1ccc(-c2cc(=O)oc3cc(OC(=O)C4CCCCC4)c(Cl)cc23)cc1	-5%	6.3µM*	27%
CCOC(=O)c1ccc(NC(=O)c2c(NCc3cccs3)sc3c2CCCCC3)cc1	-29%	-1%	nt
Cc1ccc(CCNC(=O)C2CCCN(S(=O)(=O)c3ccc4c(c3)oc(=O)n4C)C2)cc1 (stereo not drawn)	0%	?	nt
CN1C(=O)C2(c3ccccc31)N(c1ccccc1)C(=O)CS2(=O)=O (stereo not drawn)	0%	?	nt
N#CC1=C(N)NC(SCC(=O)Nc2ccccc2)=C(C#N)C12CCCC2	-7%	-12%	-5%
Cc1ccc(C)c(S(=O)(=O)N2CCN(C(C(=O)Nc3ccc(F)cc3)c3ccccc3)CC2)c1 (stereo not drawn)	-3%	25µM*	13%
CCOC(=O)c1cnc(-n2nc(C)cc2C)nc1NNc1nc(-c2ccccc2)cc(-c2ccccc2)n1	-1%	20µM*	?
O=S(=O)(Nc1nccs1)c1ccc([As](=O)(O)O)cc1	0%	6%	0%
O=C(Nc1ccc(F)cc1)NC1CCCCC1	5%	0%	-8%
COc1ccc(Cn2c(=O)c3cccnc3n(CC(=O)Nc3ccc(C)c(F)c3)c2=O)cc1	3%	5%	nt
Cc1cc2ccccc2n1-c1ccc(C(=O)N2CCC(C(=O)NCc3ccc(F)cc3)CC2)s1	-2%	9%	nt
N#Cc1ccc(OC(=O)c2ccc(N=C(N)N)cc2)cc1	1%	-1%	0%
Cc1cccc2cc(C#N)c(NCCNC(=S)NCCCN3CCOCC3)nc12	-8%	-3%	22%
CCn1c(SCc2nc3ccccc3s2)nnc1-c1ccccc1	7%	-11%	-9%
CCOC(=O)c1cnc(N2CCN(c3cccc(C)c3C)CC2)c2ccccc12	2%	-8%	nt
Cc1nc(N)sc1-c1csc(N(C)c2ccc(O)cc2)n1	13µM*	5µM*	?
O=C(Cc1ccccc1)Nc1nnc(-c2cccs2)s1	1%	25µM*	5%
CC1(C)OC2CC3C4CC(F)C5=CC(=O)C=CC5(C)C4C(O)CC3(C)[C@]2(C(=O)CO)O1 (stereo partly drawn)	6%	3%	nt
Cc1ccc(N2CC(C(=O)OCC(=O)c3ccc(F)cc3)CC2=O)cc1 (stereo not drawn)	nt	nt	-9%
SMILES	Cruzain Triton	Cruzain noTriton	NS1 function inh
CCN(C(=O)c1cn(CC)c(=O)c2cc(OC)c(OC)cc12)c1ccccc1F	-2%	2%	nt
O=C(NCc1noc2ccccc12)N1CCN(c2ccccc2)CC1	0%	14%	nt
CC1=CC(=O)C=C(C)C1=NOC(=O)/C=C\c1ccccc1	-4%	-1%	4%
CCCCC/C=C\C[C@@H]1O[C@H]1/C=C/C(O)C/C=C\CCCC(=O)O (stereo partly drawn)	4%	-5%	nt
NC(CO)(CO)CO	-3%	-8%	nt
COc1cc(/C=C(/C#N)c2ccc(C)cc2)ccc1Oc1ccc([N+](=O)[O-])cn1	5%	25µM*	11%
Cc1cc(OCc2ccc([N+](=O)[O-])cc2)c2c3c(c(=O)oc2c1)CCCC3	-1%	13µM*	5%
Cc1cc(-c2ccc(N=Nc3ccc4c(S(=O)(=O)O)cc(S(=O)(=O)O)c(N)c4c3O)c(C)c2)ccc1N=Nc1ccc2c(S(=O)(=O)O)cc(S(=O)(=O)O)c(N)c2c1O	28µM*	?	nt
Cc1cc(NCc2ccc(Cl)cc2)n2cnnc2n1	-2%	-15%	nt
Cc1ccc2c(n1)sc1c(=O)n(-c3cccc(C(F)(F)F)c3)nnc12	-1%	0%	nt
COc1ccc(N2C(=O)CC(S/C(N)=N/N=C/c3ccnc4ccccc34)C2=O)cc1 (stereo not drawn)	25µM*	10µM*	21%
Cc1ccc(C)c(N2CCN(C(=O)CCn3c(=O)[nH]c4ccccc4c3=O)CC2)c1	0%	-3%	nt
O=C(O)c1nc2cc(Cl)c(Cl)cc2[nH]c1=O	0%	-4%	nt
